PubChem BioAssay (EPA / NIEHS)
Some compounds were tested as several samples or in several runs, with calls that do not always agree. Active and inactive are the calls of the source. How the source made its calls: active means hit-call score of the fitted dose curve at least 0.9, where 1 is the maximum; inactive means score below 0.9.

What was measured:
[1] = read-out: Forkhead box O1 (FOXO1), FOXO1 (gene 2308); test: LTEA_HepaRG_FOXO1: Life Technologies and Expression Analysis (LTEA) Assay for Forkhead box O1 (FOXO1) using HepaRG (AID 2283456); settings: mRNA level, 48 h; actives raise or lower the signal
Outline: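 Using one lot of HepaRG hepatic cells kept in 0.5% DMSO, the team applied test chemicals in duplicate, half-log dilutions from 100 uM, for 48 h. Expression, normalised to ACTB/GAPDH/POLR2A, was compared with vehicle in either direction.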

[2] = read-out: growth arrest and DNA damage 45 (GADD45A), GADD45A (gene 1647); test: LTEA_HepaRG_GADD45A: Life Technologies and Expression Analysis (LTEA) Assay for growth arrest and DNA damage 45 (GADD45A) using HepaRG (AID 2283458); settings: mRNA level, 48 h; actives raise or lower the signal
Outline: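 GADD45A expression was measured by TaqMan qRT-PCR against three housekeeping genes (ACTB, GAPDH, POLR2A) after 48 h treatment of HepaRG cells. Eight-point half-log series up to 100 uM in 0.5% DMSO, run in duplicate.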

[3] = read-out: Forkhead box O3 (FOXO3), FOXO3 (gene 2309); test: LTEA_HepaRG_FOXO3: Life Technologies and Expression Analysis (LTEA) Assay for Forkhead box O3 (FOXO3) using HepaRG (AID 2283459); settings: mRNA level, 48 h; actives raise or lower the signal
Outline: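 Gene-expression endpoint: FOXO3 transcript level by qRT-PCR in HepaRG cultures treated 48 h with chemicals up to 100 uM (half-log, 0.5% DMSO vehicle).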

[4] = read-out: ABC Transporter (ABCB1), ABCB1 (gene 5243); test: LTEA_HepaRG_ABCB1: Life Technologies and Expression Analysis (LTEA) Assay for ABC Transporter (ABCB1) using HepaRG (AID 2283460); settings: mRNA level, 48 h; actives raise or lower the signal
Outline: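 Human liver HepaRG line treated 48 h with up to 100 uM compound (eight half-log points, 0.5% DMSO); ABCB1 mRNA change fitted bidirectionally against DMSO controls.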

[5] = read-out: growth arrest and DNA damage 45 (GADD45B), GADD45B (gene 4616); test: LTEA_HepaRG_GADD45B: Life Technologies and Expression Analysis (LTEA) Assay for growth arrest and DNA damage 45 (GADD45B) using HepaRG (AID 2283461); settings: mRNA level, 48 h; actives raise or lower the signal
Outline: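 HepaRG, ~100,000 cells/well, 48 h plating; serum-free induction medium; cpd 100 uM top, half-log x8, 0.5% DMSO, duplicate, 48 h; lysis in RLT, RNA isolation, qRT-PCR; norm ACTB/GAPDH/POLR2A; bidirectional fit vs DMSO.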

[6] = read-out: ABC Transporter (ABCC3), ABCC3 (gene 8714); test: LTEA_HepaRG_ABCC3: Life Technologies and Expression Analysis (LTEA) Assay for ABC Transporter (ABCC3) using HepaRG (AID 2283462); settings: mRNA level, 48 h; actives raise or lower the signal
Outline: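 Human HepaRG, 48 h dosing, 8-pt half-log series from 100 uM, 0.5% DMSO vehicle, duplicates. ABCC3 mRNA by TaqMan qRT-PCR, housekeeping-normalized; bidirectional curve fit vs DMSO.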

[7] = read-out: ABC Transporter (ABCB11), ABCB11 (gene 8647); test: LTEA_HepaRG_ABCB11: Life Technologies and Expression Analysis (LTEA) Assay for ABC Transporter (ABCB11) using HepaRG (AID 2283463); settings: mRNA level, 48 h; actives raise or lower the signal
Outline: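 Using HepaRG cultures held in 0.5% DMSO, chemicals were tested at half-log dilutions from 100 uM for 48 h. Induction or suppression of ABCB11 mRNA, normalized to ACTB, GAPDH and POLR2A, was fitted bidirectionally against vehicle.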

[8] = read-out: ABC Transporter (ABCC2), ABCC2 (gene 1244); test: LTEA_HepaRG_ABCC2: Life Technologies and Expression Analysis (LTEA) Assay for ABC Transporter (ABCC2) using HepaRG (AID 2283464); settings: mRNA level, 48 h; actives raise or lower the signal
Outline: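 HepaRG, 48 h post-plating; serum-free induction medium; cpd 8-pt, 100 uM top, half-log, 0.5% DMSO, duplicate, 48 h. Readout: ABCC2 mRNA by qRT-PCR, norm. ACTB/GAPDH/POLR2A. Bidirectional fit vs DMSO baseline.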

[9] = read-out: Broad substrate specificity ATP-binding cassette transporter ABCG2 (Homo sapiens) (UniProt Q9UNQ0); test: LTEA_HepaRG_ABCG2: Life Technologies and Expression Analysis (LTEA) Assay for ABC Transporter (ABCG2) using HepaRG (AID 2283465); settings: mRNA level, 48 h; actives raise or lower the signal
Outline: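 Gene expression of ABCG2 in HepaRG liver cells is quantified by qRT-PCR following 48 h exposure across an eight-point series topping at 100 uM. Values come from bidirectional fitting relative to DMSO vehicle.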

[10] = read-out: ATP-citrate lyase (ACLY), ACLY (gene 47); test: LTEA_HepaRG_ACLY: Life Technologies and Expression Analysis (LTEA) Assay for ATP-citrate lyase (ACLY) using HepaRG (AID 2283466); settings: mRNA level, 48 h; actives raise or lower the signal
Outline: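 ACLY expression changes in human HepaRG liver cells are quantified by qRT-PCR after 48 h exposure to test chemicals (maximum 100 uM, half-log steps). Values are fitted in both directions relative to 0.5% DMSO vehicle.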

[11] = read-out: Peroxisomal acyl-coenzyme A oxidase 1 (ACOX1) gene, ACOX1 (gene 51); test: LTEA_HepaRG_ACOX1: Life Technologies and Expression Analysis (LTEA) Assay for Peroxisomal acyl-coenzyme A oxidase 1 (ACOX1) gene using HepaRG (AID 2283467); settings: mRNA level, 48 h; actives raise or lower the signal
Outline: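 Human HepaRG hepatic cultures, 48 h treatment with test chemicals up to 100 uM. ACOX1 expression read by qRT-PCR relative to 0.5% DMSO vehicle.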

[12] = read-out: Alkaline Phosphatase, Placental (ALPP) gene, ALPP (gene 250); test: LTEA_HepaRG_ALPP: Life Technologies and Expression Analysis (LTEA) Assay for Alkaline Phosphatase, Placental (ALPP) gene using HepaRG (AID 2283468); settings: mRNA level, 48 h; actives raise or lower the signal;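 on AC50: differentiated human HepaRG liver cells in serum-free induction medium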
Outline: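 HepaRG, 48 h plating then 48 h dosing, serum-free induction medium, 0.5% DMSO. 8 conc, half-log, max 100 uM, duplicates. Endpoint: ALPP transcript by qRT-PCR, housekeeping-normalized; gain or loss fitted vs DMSO.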

[13] = read-out: Bcl-2 (BAD) gene, BAD (gene 572); test: LTEA_HepaRG_BAD: Life Technologies and Expression Analysis (LTEA) Assay for Bcl-2 (BAD) gene using HepaRG (AID 2283469); settings: mRNA level, 48 h; actives raise or lower the signal
Outline: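 Activity values reflect up- or down-regulation of BAD mRNA in human HepaRG hepatic cells treated 48 h in serum-free medium, with eight-point half-log dosing capped at 100 uM and 0.5% DMSO vehicle.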

[14] = read-out: Bcl-2 (BAX) gene, BAX (gene 581); test: LTEA_HepaRG_BAX: Life Technologies and Expression Analysis (LTEA) Assay for Bcl-2 (BAX) gene using HepaRG (AID 2283470); settings: mRNA level, 48 h; actives raise or lower the signal
Outline: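 Gene expression measured by Fluidigm qRT-PCR with three housekeeping genes for normalisation. HepaRG cells, plated 48 h beforehand, treated 48 h at up to 100 uM (8-point, half-log) in 0.5% DMSO. Bidirectional fitting versus DMSO.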

[15] = read-out: adenosine kinase (ADK) gene, ADK (gene 132); test: LTEA_HepaRG_ADK: Life Technologies and Expression Analysis (LTEA) Assay for adenosine kinase (ADK) gene using HepaRG (AID 2283471); settings: mRNA level, 48 h; actives raise or lower the signal
Outline: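 Following 48 h exposure of HepaRG cells in 0.5% DMSO (top concentration 100 uM, duplicate wells), ADK mRNA induction or suppression was measured by qRT-PCR, normalised to ACTB/GAPDH/POLR2A, and fitted bidirectionally relative to vehicle.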

[16] = read-out: Alpha-fetoprotein (AFP) gene, AFP (gene 174); test: LTEA_HepaRG_AFP: Life Technologies and Expression Analysis (LTEA) Assay for Alpha-fetoprotein (AFP) gene using HepaRG (AID 2283472); settings: mRNA level, 48 h; actives raise or lower the signal
Outline: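 AFP transcript measured by TaqMan qRT-PCR with three housekeeping genes for normalization, after 48 h chemical treatment of HepaRG cells (top 100 uM, half-log steps, 0.5% DMSO). Gain or loss fitted against vehicle.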

BCL2L11 (gene 10018) = test: LTEA_HepaRG_BCL2L11: Life Technologies and Expression Analysis (LTEA) Assay for Bcl-2 (BCL2L11) gene using HepaRG (AID 2283473); settings: mRNA level, 48 h; actives raise or lower the signal
Outline: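 Read-out is BCL2L11 transcript level by qRT-PCR, normalized to three housekeeping genes and fitted bidirectionally against 0.5% DMSO vehicle. HepaRG cells received chemicals for 48 h in serum-free induction medium, 100 uM down in half-log dilutions.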

[17] = read-out: Apolipoprotein A-V (APOA5) gene, APOA5 (gene 116519); test: LTEA_HepaRG_APOA5: Life Technologies and Expression Analysis (LTEA) Assay for Apolipoprotein A-V (APOA5) gene using HepaRG (AID 2283474); settings: mRNA level, 48 h; actives raise or lower the signal
Outline: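 Readout is APOA5 transcript level by qRT-PCR on Fluidigm dynamic arrays, normalized to three housekeeping genes. HepaRG cultures received chemicals for 48 h at up to 100 uM (half-log steps, 0.5% DMSO), with gain or loss scored relative to DMSO.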

[18] = read-out: Apoptosis regulator Bcl-2 (Homo sapiens) (UniProt P10415); test: LTEA_HepaRG_BCL2: Life Technologies and Expression Analysis (LTEA) Assay for Bcl-2 gene using HepaRG (AID 2283475); settings: mRNA level, 48 h; actives raise or lower the signal
Outline: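 qRT-PCR of BCL2 transcript, normalized to three housekeeping genes (ACTB, GAPDH, POLR2A), after 48 h chemical exposure of HepaRG cells; concentrations top 100 uM with half-log dilutions, 0.5% DMSO vehicle, duplicates; changes up or down fitted relative to vehicle.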

[19] = CEETOX_H295R_TESTO: CeeTox H295R High-throughput Steroidogenesis Assay for Testosterone (TESTO) (AID 2283457); settings: actives raise or lower the signal
Outline: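 H295R, passage ≤10, 48 h dosing; media extracted with MTBE → HPLC-MS/MS for testosterone; 7-pt standard curve sets LLOQ/ULOQ; bidirectional fit vs DMSO; MTT viability same wells.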

Measured: AC50

Chain of Apoptosis regulator Bcl-2 (Homo sapiens) (P10415 whole entry, looked up): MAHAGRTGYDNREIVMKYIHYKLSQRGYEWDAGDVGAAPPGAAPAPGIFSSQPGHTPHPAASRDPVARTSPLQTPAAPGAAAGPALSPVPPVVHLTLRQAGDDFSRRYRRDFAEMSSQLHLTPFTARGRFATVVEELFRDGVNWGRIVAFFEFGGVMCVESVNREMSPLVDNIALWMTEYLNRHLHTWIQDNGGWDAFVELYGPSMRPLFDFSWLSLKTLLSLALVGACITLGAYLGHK
Chain of Broad substrate specificity ATP-binding cassette transporter ABCG2 (Homo sapiens) (Q9UNQ0 whole entry, looked up): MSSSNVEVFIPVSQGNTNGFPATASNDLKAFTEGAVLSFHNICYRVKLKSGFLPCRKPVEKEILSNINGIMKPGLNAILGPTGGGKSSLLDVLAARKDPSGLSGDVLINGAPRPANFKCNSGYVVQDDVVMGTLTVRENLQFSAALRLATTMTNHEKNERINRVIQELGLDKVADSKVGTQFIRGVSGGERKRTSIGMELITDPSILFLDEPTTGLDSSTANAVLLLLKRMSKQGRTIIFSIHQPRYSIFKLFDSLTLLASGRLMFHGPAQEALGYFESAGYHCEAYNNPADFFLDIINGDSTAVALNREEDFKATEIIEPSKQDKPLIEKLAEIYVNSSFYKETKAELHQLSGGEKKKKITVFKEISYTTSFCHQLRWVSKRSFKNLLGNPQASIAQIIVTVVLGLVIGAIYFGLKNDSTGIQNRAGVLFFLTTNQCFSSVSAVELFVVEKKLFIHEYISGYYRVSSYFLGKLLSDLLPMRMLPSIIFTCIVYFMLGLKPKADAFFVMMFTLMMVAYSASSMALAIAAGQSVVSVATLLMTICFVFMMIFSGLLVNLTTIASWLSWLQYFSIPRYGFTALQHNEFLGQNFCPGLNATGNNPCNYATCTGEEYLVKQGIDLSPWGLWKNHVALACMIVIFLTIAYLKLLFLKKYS

N#Cc1cc(Br)c(O)c(Br)c1
inactive: [13] | [14]
active: [1] 40 µM | [2] 72.5 µM | [3] 13.7 µM | [4] 12.1 µM | [5] 27.1 µM | [6] 9.48 µM | [7] 19.9 µM | [8] 14 µM | [9] 10.2 µM | [10] 23.5 µM | [11] 11.1 µM | [12] 8.91 µM | [15] 6.14 µM | [16] 13.9 µM | BCL2L11 (gene 10018) 10.4 µM | [17] 21.2 µM | [18] 10 µM

CCNc1nc(Cl)nc(NCC)n1
not listed: [19]
inactive: all other assays above

CCCCNC(=O)OCC#CI
active: [7] 50 µM | [8] 50 µM | [9] 9.92 µM | [12] 9.92 µM | [15] 50 µM
not listed: [19]
inactive: all other assays above

COc1nc(NC(C)C)nc(NC(C)C)n1
active: [4] 9.31 µM
not listed: [19]
inactive: all other assays above

COC(=O)C(C)Oc1ccc(Oc2ccc(Cl)cc2Cl)cc1 (stereo not drawn)
active: [1] 13.7 µM | [7] 45.7 µM | [11] 21.7 µM | [16] 79.6 µM | [18] 50 µM
not listed: [19]
inactive: all other assays above

Cc1cc(Cl)ccc1OCC(=O)O
active: [7] 50 µM | [11] 34.3 µM
inactive: all other assays above

CCCC1COC(Cn2cncn2)(c2ccc(Cl)cc2Cl)O1 (stereo not drawn)
inactive: [19] | [3] | [4] | [5] | [13] | [15] | BCL2L11 (gene 10018)
active: [1] 76.1 µM | [2] 67.2 µM | [6] 12.2 µM | [7] 36.9 µM | [8] 68.5 µM | [9] 22.2 µM | [10] 11.9 µM | [11] 25.9 µM | [12] 25.6 µM | [14] 81 µM | [16] 24 µM | [17] 47.4 µM | [18] 33.7 µM

CCCCC(CC)COC(=O)c1ccccc1C(=O)OCC(CC)CCCC (stereo not drawn)
not listed: [19]
inactive: all other assays above

CCOC(=O)CC(SP(=S)(OC)OC)C(=O)OCC (stereo not drawn)
inactive: all assays above

O=C(O)c1nc(Cl)ccc1Cl
inactive: [1] | [2] | [3] | [4] | [5] | [6] | [7] | [8] | [9] | [10] | [11] | [12] | [13] | [14] | [15] | [16] | BCL2L11 (gene 10018) | [17] | [18]
active: [12] 27.3 µM

CCc1nn(C)c(C(=O)NCc2ccc(C(C)(C)C)cc2)c1Cl
active: [1] 0.484 µM | [2] 12 µM | [6] 0.296 µM | [7] 0.877 µM | [8] 14.3 µM | [9] 0.361 µM | [10] 0.502 µM | [11] 0.369 µM | [12] 0.688 µM | [14] 18 µM | [15] 35.8 µM | [16] 0.965 µM | BCL2L11 (gene 10018) 0.636 µM | [17] 0.5 µM | [18] 0.822 µM
inactive: [3] | [4] | [5] | [13]
